# From PubChem
# Rows were chosen to be rich in hits. Some 8.8% of all compounds tested hit in one or more screens of this group.
# LMNA splice mod: changes lamin A minigene splicing in HeLa cells; HeLa LMNA splicing GFP/RFP minigene ratio, 48 h; Potency, µM (titrated, usually from 46.1 µM), for inactives: top-dose ratio change, negative = inhibition, most hits filed as inhibitors; 0.01% of 200,000 active; active means well fitted inhibition curve with a large enough effect in the signal ratio, with a control signal flat, not every such curve was filed as active; inconclusive means small, poorly fitted or top-dose-only effect, or effect the other way, or a change in a side signal; the % refers to the signal ratio; further: on the % scale 0 is the no-effect control and ±100 the full control effect
#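 S3 HeLa cells stably expressing lamin A-EGFP splicing minigene plus DsRed2, 600 cells/well, 48 h compound exposure at 37C. Laser-scanning cytometry; analysed as GFP (500-530 nm)/RFP (575-640 nm) total intensity ratio; 0.5% DMSO vehicle.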
# HTT ATP protect: Huntington cell model cytoprotection by ATP luminescence | PC12 HTT-Q103 induced, cytoprotection, ATP luminescence, 40 h | Potency, µM (highest dose often 56.4 µM), for inactives: cytoprotection (ATP increase), hits mostly activators | 0.14% of 230,000 active; further: % of control where 0% means no effect; nearly all actives have a fitted effect of over 45% in size
#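 PC12 cells stably carrying ecdysone-inducible Htt exon 1 (Q103)–GFP were induced with 100 nM tebufenozide (final) alongside library compounds in a dose series. Cytoprotection was scored as retained ATP by ATPlite luminescence.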
# ALDH1A1 block: inhibitors of human aldehyde dehydrogenase 1A1; P00352; Purified ALDH1A1, NADH fluorescence, propionaldehyde substrate; Potency, µM (doses to about 75.3 µM), inactives show at the highest dose activity, negative = inhibition, usual class: inhibitors; 7.3% of 220,000 active; AID 1030; active means well fitted inhibition curve with a large enough effect, not every such curve was filed as active; inconclusive means small, poorly fitted or top-dose-only effect, or another doubt; inactive means no such curve, though single readings can be large or run the other way;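 further: plate controls were no enzyme wells and a reference inhibitor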
# Target sequence (P00352 whole entry, looked up): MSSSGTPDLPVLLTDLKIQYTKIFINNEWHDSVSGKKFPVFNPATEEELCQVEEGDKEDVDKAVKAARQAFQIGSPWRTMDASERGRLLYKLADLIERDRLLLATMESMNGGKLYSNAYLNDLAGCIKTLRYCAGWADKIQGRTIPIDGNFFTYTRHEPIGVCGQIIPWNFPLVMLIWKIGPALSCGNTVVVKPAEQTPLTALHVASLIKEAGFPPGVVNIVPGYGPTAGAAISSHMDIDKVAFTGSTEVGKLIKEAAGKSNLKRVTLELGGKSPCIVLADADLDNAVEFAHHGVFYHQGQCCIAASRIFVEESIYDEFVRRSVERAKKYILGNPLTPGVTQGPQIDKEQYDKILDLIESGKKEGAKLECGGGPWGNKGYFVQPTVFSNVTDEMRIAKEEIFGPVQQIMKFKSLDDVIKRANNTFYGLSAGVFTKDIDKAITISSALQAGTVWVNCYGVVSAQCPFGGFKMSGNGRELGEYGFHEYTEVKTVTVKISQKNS
# HPGD block: inhibitors of human 15-hydroxyprostaglandin dehydrogenase (HPGD). P15428. purified HPGD, NADH fluorescence kinetic, PGE2 substrate. Potency, µM, for the others: at the highest dose activity change, negative = inhibition, usual class: inhibitors. 4.3% of 150,000 active. AID 894; active means well fitted inhibition curve with a large enough effect, not every such curve was filed as active; inconclusive means small, poorly fitted or top-dose-only effect, or another doubt; inactive means no such curve, though single readings can be large or run the other way; further: on the % scale 0 is the no-effect control and ±100 the full control effect
# Target sequence (P15428 whole entry, looked up): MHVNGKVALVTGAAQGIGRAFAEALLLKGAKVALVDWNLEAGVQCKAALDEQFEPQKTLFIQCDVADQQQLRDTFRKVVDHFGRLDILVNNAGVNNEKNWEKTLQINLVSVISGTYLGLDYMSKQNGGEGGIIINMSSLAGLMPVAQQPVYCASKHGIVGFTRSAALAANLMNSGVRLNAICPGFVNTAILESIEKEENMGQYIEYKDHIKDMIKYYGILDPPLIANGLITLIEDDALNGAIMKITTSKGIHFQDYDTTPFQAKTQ
#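 20 nM HPGD preincubated 15 min at room temperature with compound in 50 mM Tris-HCl pH 8, 0.01% Tween 20. Started with 1 mM NAD+ and 30 uM prostaglandin E2; NADH fluorescence (360/450 nm) read 5 times over 30-s intervals, last minus first.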
# HttQ103 aggreg: inhibitors of mutant huntingtin aggregate formation in PC12 cells; PC12 HttQ103-GFP aggregates, Acumen cytometry, 40 h; Potency, µM (doses to about 46.1 µM), for the others: at the top dose activity change, negative = inhibition, usual class: inhibitors; 1.1% of 220,000 active; further: on the % scale 0 is the no-effect control and ±100 the full control effect; nearly all actives have a fitted effect of over 60% in size
#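 Using laser scanning cytometry, GFP-positive aggregates were counted after lysis of PC12 cells induced with 100 nM tebufenozide to express HTT exon 1 Q103–GFP. Compounds were tested in titration.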
# Active calls of the source: *; ? = inconclusive; nt = no result given; [ ] = remark or other dose. Unless noted, the call rests on the fitted dose curve; in most records, active means well fitted curve in the direction sought with a large enough effect; inconclusive means small, poorly fitted or top-dose-only effect, or another doubt; inactive means no such curve, though single readings can be large; an effect the other way counts as inactive or inconclusive. Potency means the concentration at half of the fitted maximal effect.
SMILES,LMNA splice mod,HTT ATP protect,ALDH1A1 block,HPGD block,HttQ103 aggreg
O=C(CN1CCCCC1)Nc1ccc(N2CCCCCC2)cc1,?,6.8%[10 µM],?,nt,11.0%[9.22 µM]
Cn1c(=O)c(-c2ccc(Cl)cc2)nc2cnc(N3CCOCC3)nc21,-4.5%,-7.9%,?,nt,nt
CCC(=O)/C=C/C1C(C)=CCCC1(C)C (configuration not stated),nt,-1.4%,12.6µM*,-6.7%,nt
Cn1c(=O)c2[nH]c(=O)cnc2n(C)c1=S,0.3%[46 µM],-7.8%[10 µM],20µM*,nt,-8.4%[9.22 µM]
CCCCCCCN(C(=O)CCl)c1cccc(C)c1,-14.4%,-18.3%[10 µM],0.224µM*,-25.6%,-3.3%
Cc1cccc(C)c1NC(=O)C(c1ccccc1)N1CCOCC1 (configuration not stated),-12.8%,26.0%[10 µM],7.9%,-6.1%,-32.2%
S=c1[nH]nc(-c2ccco2)n1/N=C/c1ccc(Cl)cc1,?,-2.3%[10 µM],22.4µM*,3.55µM*,-0.1%
CC(=O)c1cccc(NC(=S)NC(=O)c2ccccc2C)c1,22.9%[46 µM],-92.2%[10 µM],?,nt,?
CS(=O)(=O)Nc1cccc(-c2cncnc2NCc2cccnc2)c1,-8.4%,-10.0%,?,nt,nt
CNc1ccc(Br)cc(C(=O)/C=C/c2ccc(OC)cc2)c1=O,1.6%,nt,28.2µM*,-25.2%,?
CCn1c2ccccc2c2cc(NC(=O)CSc3nnc(-c4cccc(C)c4)o3)ccc21,?,-28.0%,17.8µM*,-10.0%,0.4%[9.22 µM]
Cc1ccc(-c2nn(-c3ccccc3)cc2C2SCC(=O)N2Cc2ccccc2)o1 (configuration not stated),-4.4%,15.7%[10 µM],28.2µM*,?,-21.4%
CCOc1ccccc1Nc1nc(-c2sc(NC(=O)c3ccccc3)nc2C)cs1,-1.5%,-27.5%,?,-22.5%,-0.6%
O=C(c1ccccc1)C1C(=O)c2ccccc2C1=O,12.0%,-22.1%,-5.7%,-6.3%,?
O=C(CN1C(=O)COc2ccccc21)NCCC1=CCCCC1,13.7%,-12.9%[1.9 µM],?,0.2%,10.7%
COc1ccccc1N(C)S(=O)(=O)c1ccc(C(=O)OCC(N)=O)cc1,?,16.5%[10 µM],5.9%,nt,9.1%
CCOC(=O)CSc1nnc(-c2ccc(OC)cc2)n1CC,4.3%,-7.7%[10 µM],2.51µM*,-4.6%,9.3%
O=C(OCCN1C(=O)c2ccccc2C1=O)c1ccccc1,nt,17.0%,-8.7%,nt,-18.3%
Cc1ccccc1-c1nc(CSc2nc3c(c(=O)[nH]2)CCC3)c(C)o1,1.6%,nt,9.3%,4.47µM*,-1.9%
Cc1cc(C)cc(N2CCn3c2nc2c3c(=O)n(CCc3ccccc3)c(=O)n2C)c1,1.78µM*,nt,nt,nt,nt
Cn1c(SCC(=O)c2cc(Cl)c(Cl)s2)nnc1-c1ccco1,nt,-10.2%[10 µM],28.2µM*,nt,-13.2%[9.22 µM]
O=c1cc(-c2ccccc2)oc2c(O)c(O)ccc12,nt,-204.9%,3.98µM*,3.16µM*,nt
COc1ccc(CCN(C)CCCOc2ccc(S(=O)(=O)c3[nH]c4ccccc4c3C(C)C)cc2)cc1OC,nt,-80.4%,-15.3%,-12.0%,nt
Cc1cc(C)cc(N2C(=O)CC(N3CCOCC3)C2=O)c1 (configuration not stated),4.6%,-16.9%,-4.8%,-4.6%,?
CCOC(=O)N1CCN(S(=O)(=O)c2ccc(Br)s2)CC1,-6.5%,-4.3%[10 µM],1.0%,-1.2%,-14.2%
SMILES,LMNA splice mod,HTT ATP protect,ALDH1A1 block,HPGD block,HttQ103 aggreg
COc1cc(NC(=O)CN2C(=O)CN(C)C2=O)c(C)cc1[N+](=O)[O-],15.5%[46 µM],-48.5%,-7.2%,nt,9.8%
COc1ccc(NC(=O)c2ccccc2F)cc1Cl,-2.7%,nt,-3.5%,?,-4.0%[9.22 µM]
CCC1CCC(c2nnc(-c3ccc([N+](=O)[O-])cc3)o2)CC1 (configuration not stated),-6.1%,0.6%[10 µM],11.2µM*,-4.4%,8.9%
N#CC(Cc1ccc(O)c(O)c1)C(=O)N1CCc2ccccc21 (configuration not stated),?,nt,8.91µM*,28.2µM*,nt
O=C(c1ccccc1)N1CCN(c2ccc([N+](=O)[O-])c(N3CCOCC3)c2)CC1,-6.0%,2.1%[10 µM],0.891µM*,-9.2%,6.9%
COc1ccc(C(=O)NCc2nnc(SCC(=O)N3CCc4ccccc43)n2CCc2ccccc2)cc1,-4.2%,31.0%[10 µM],0.631µM*,-7.5%,-10.0%
O=C(NCc1n[nH]c(=S)n1Cc1ccccc1)c1ccc(Cl)cc1Cl,nt,?,22.4µM*,nt,-3.7%
CCN1C(=O)C(CC(=O)Nc2ccc(F)cc2)N(CCCN2CCN(c3ccc(F)cc3)CC2)C1=S (configuration not stated),nt,-70.3%,-11.0%,nt,?
COCCn1c(=O)c(-c2ccc(OC)cc2)nc2cnc(Nc3cccc(OC)c3)nc21,nt,6.6%,-0.1%,-6.8%,nt
CCN1C(=O)/C(=C/C2=Cc3ccccc3OC2C)SC1=S (configuration not stated),nt,33.9%[10 µM],nt,nt,5.8%[9.22 µM]
NNc1cc(C(=O)O)ccc1Cl,16.4%[46 µM],29.9%[10 µM],22.4µM*,nt,-6.6%[9.22 µM]
Cn1c(Cc2csc(N)n2)nnc1SCC(=O)NCc1ccccc1,1.1%,10.2%[10 µM],28.2µM*,-9.9%,11.5%
O=C(CN1CCN(c2ccc(O)cc2)CC1)Nc1ccc2c(c1)OCCO2,nt,nt,9.46µM*,nt,4.3%
COc1ccc(C2CC(=O)C3=C(C2)Nc2ccccc2N(C(=O)C2CC2)C3c2cccnc2)cc1OC (configuration not stated),-1.3%,-9.2%,14.1µM*,-20.9%,15.3%
NC(=O)c1c(NC(=O)CSc2nnc(-c3ccccc3)n2CC2CCCO2)sc2c1CCC2 (configuration not stated),-5.7%,-6.4%[10 µM],28.2µM*,?,-11.4%
O=C(O)c1cc(S(=O)(=O)Nc2cccc(Cl)c2)ccc1O,nt,nt,?,-18.5%,nt
Cc1cc(=O)n(CC(=O)NCCC(C)C)c2c1c(C)nn2C,-4.9%[46 µM],nt,nt,nt,nt
Cc1cccc(CSc2nc3[nH]ncc3c(=O)[nH]2)c1,-17.1%[46 µM],-15.2%,8.91µM*,nt,-5.6%
COc1cc2c(cc1O)[C@@H](c1cc(O)c(O)c(OC)c1)[C@@](O)(C(=O)O)[C@@H](CO)[C@@H]2O,nt,6.0%[10 µM],8.6%[13.5 µM],-4.2%,nt
COc1ccc(C(=O)N/N=C\c2coc3ccccc3c2=O)cc1,nt,-4.1%[10 µM],3.55µM*,nt,-3.6%[9.22 µM]
Cc1ccccc1N=C1NC(=O)CS1,6.1%,-7.8%,4.4%,-6.0%,-6.8%
CN(C)S(=O)(=O)c1ccc(C(=O)OCC(=O)NCc2ccco2)cc1,-7.0%[46 µM],-21.4%,15µM*,nt,19.7%
O=C(CSc1ccccc1)Nc1nccs1,3.3%[46 µM],1.0%[10 µM],11.6%,nt,25.3%
CC1=CN2C(=N)/C(=C/c3ccc([N+](=O)[O-])o3)C(=O)N=C2S1,?,-42.1%[10 µM],3.55µM*,-27.7%,?
Fc1ccc(Nc2nc(-c3ccoc3)nc3ccccc23)cc1,?,-40.0%,?,nt,nt
CCC1C/C(=C\c2cccnc2)C(=O)/C(=C/c2cccnc2)C1 (configuration not stated),?,-36.6%[10 µM],?,-24.7%,22.4µM*
COc1cccc(-n2nnnc2SCC(=O)NC2CCCC2)c1,7.0%,5.9%,-13.3%,-26.2%,3.1%[9.22 µM]
COc1ccc(-n2ncc(C(=O)N3CCc4ccccc4C3)c2C2CCN(C(=O)OC(C)(C)C)CC2)cc1,-1.0%[46 µM],nt,nt,nt,nt
